20 molecules from PubChem BioAssay (NCI) can be followed below.

Assay [1] in a line: NCI Yeast Anticancer Drug Screen. Data for the rad50 strain (AID 155).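 Note: 0% = growth of vehicle-only cultures of the same strain.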 The following applies: S. cerevisiae rad50 strain growth inhibition; at 50.0 µM; hits give high values. The essentials: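 Vehicle-treated cultures provide the reference for the growth inhibition reported for compound-exposed, repair-deficient yeast.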
A short description of assay [2]: NCI Yeast Anticancer Drug Screen. Data for the mec2-1 strain (AID 157). The following applies: S. cerevisiae mec2-1 strain, at 50.0 µM, hits give high values. The method, boiled down: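 Each compound was tested on mec2-1 yeast, a strain altered in DNA damage repair or cell cycle control. Growth inhibition is reported relative to vehicle.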
The nature of assay [3]: NCI Yeast Anticancer Drug Screen. Data for the sgs1 mgt1 strain (AID 161).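 Note: 0% = growth of cultures given vehicle only.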 The conditions noted are these: S. cerevisiae sgs1 mgt1 strain, at 50.0 µM, hits give high values. The essentials:
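Read-out: growth inhibition vs vehicle controls. Cells: mutant yeast strain deficient in DNA damage repair.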

A short description of assay [4]: NCI Yeast Anticancer Drug Screen. Data for the cln2 rad14 strain (AID 165).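 Note: 0% = growth equal to vehicle treated cultures.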 The following applies: S. cerevisiae cln2 rad14 strain, at 50.0 µM, hits give high values. The essentials:
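Test compounds were added to cln2 rad14 yeast cultures; inhibition of growth was then determined by comparison with vehicle treatment.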

The nature of assay [5]: NCI Yeast Anticancer Drug Screen. Data for the bub3 strain (AID 167). The following applies: S. cerevisiae bub3 mutant strain, at 50.0 µM, hits give high values. The method, boiled down: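 Mutant yeast screening strain plus compound; vehicle-treated cultures serve as the 0% inhibition reference.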
Assay [6] in a line: NCI Yeast Anticancer Drug Screen. Data for the mlh1 rad18 strain (AID 175). The following applies: S. cerevisiae mlh1 rad18 strain growth inhibition; at 50.0 µM; hits give high values. The method, boiled down:
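Inhibition values reflect reduced growth of mutant yeast versus vehicle-treated controls following compound exposure; the mutations affect DNA damage repair.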

About 79,000 compounds went through this panel and 15% of them were active in at least one assay; those are over-represented in the sample as a whole. A number with no mark means an inactive call. The source made the active and inactive calls. Cut-off read from the data, not from the text of the source: active = growth inhibition above about 70%; inactive = the rest.

On to `[N-]=[N+]=NP1(=O)OC(c2ccccc2)=CCN1c1ccccc1` (stereo not given), for which the growth inhibition was -9.2% in assay [1]; -9.5% in assay [2]; -8.45% in assay [3]; 20.7% in assay [4]; 8.65% in assay [5]; -4.1% in assay [6].
For `O=[N+]([O-])c1c(F)cc(F)c([N+](=O)[O-])c1F`, the growth inhibition was -29.5% in assay [1]; -6.15% in assay [2]; -11.6% in assay [3]; -28.2% in assay [4]; -4.75% in assay [5]; 52.9% in assay [6].
As for `CC(=O)Nc1ncc2ccccc2c1-c1ccc(NC(=O)CCN(CCCl)CCCl)cc1`, the growth inhibition in assay [1] is 84.5% (active); in assay [2], -0.45%; in assay [3] it was 12.2%; in assay [4], -30.1%; in assay [5], 17.6%; in assay [6] it was -9.2%.
Take `O=C(O)/C=C\c1c[nH]c2ccccc12` (tested in a mixture with another compound): the growth inhibition in assay [1] is -3.3%; in assay [2], -7.35%; in assay [3], -13.4%; in assay [4] it was 0.95%; in assay [5], -10.8%; in assay [6], -12.2%.
As for `COc1ccc([Se]c2ccc(OC)cc2)cc1`, the growth inhibition is 0% in assay [1]; -15.5% in assay [2]; -7.15% in assay [3]; -13.6% in assay [4]; 21.4% in assay [5]; -4.55% in assay [6].
As for `OC(Br)C1C(c2ccccc2)N1C1CCCCC1` (stereo not given), the growth inhibition was -2% in assay [1]; 18.4% in assay [2]; -3.35% in assay [3]; -11.2% in assay [4]; 0.15% in assay [5]; 7.4% in assay [6].
Take `CSP(=S)(SC(C)C)SC(C)C`: the growth inhibition in assay [1] was 13.7%; in assay [2], 5.75%; in assay [3], 13.2%; in assay [4], 3.8%; in assay [5], 0.5%; in assay [6], 29.3%.
For `COc1ccc(CC#N)cc1`, the growth inhibition was -51.1% in assay [1]; -5.25% in assay [2]; 19.4% in assay [3]; -35% in assay [4]; 1.4% in assay [5]; 15.2% in assay [6].
Regarding `CNC(=O)Oc1cccc2c1C(=O)OC2=O`, the growth inhibition in assay [1] was -2.7%; in assay [2], 4.25%; in assay [3], -6.55%; in assay [4], -25.1%; in assay [5], 2.15%; in assay [6] it was 7.1%.
With `COc1ccc2c(c1O)[C@@]13C=C(O)C(=O)C=C1[C@@H](C2)N(C)CC3`, the growth inhibition in assay [1] was 40%; in assay [2], 4.6%; in assay [3] it was 11.6%; in assay [4], 23.6%; in assay [5] it was -2.6%; in assay [6], -47.9%.
In the case of `COP(=O)(CC(=O)CCCCC1OCCO1)OC`, the growth inhibition was 2.25% in assay [1]; 0% in assay [2]; 1.3% in assay [3]; -22.8% in assay [4]; -5.3% in assay [5]; -4.85% in assay [6].
Take `CCC1(O)CC(O)c2c(O)c3c(c(O)c2C1C(=O)OC)C(=O)c1cccc(O)c1C3=O` (stereo not given): the growth inhibition in assay [1] was 20.8%; in assay [2], 39.8%; in assay [3], 28.2%; in assay [4], 21.8%; in assay [5] it was 14.5%; in assay [6], 36.8%.
On to `Clc1ccc([As](c2ccc(Cl)cc2)c2ccc(Cl)cc2)cc1`, for which the growth inhibition in assay [1] is 77.5% (active); in assay [2], 48.1%; in assay [3], 74.3% (active); in assay [4], 13.7%; in assay [5], 30.5%; in assay [6] it was 48.4%.
Regarding `O=P(Oc1ccccc1)(Oc1ccccc1)N(CCCl)CCCl`, the growth inhibition in assay [1] is 0.2%; in assay [2], 9.55%; in assay [3], -8.35%; in assay [4] it was -11.9%; in assay [5], -19.2%; in assay [6] it was -37.6%.
Regarding `CC(=O)NNC(=O)C(Cl)Cl`, the growth inhibition in assay [1] is 5.45%; in assay [2], -3.75%; in assay [3] it was 8.45%; in assay [4] it was 8%; in assay [5], 4.15%; in assay [6], 25.4%.
For the molecule `NC(N)=NCCCCCCCCCCN=C(N)N`, the growth inhibition was 0.45% in assay [1]; -20.2% in assay [2]; -6.05% in assay [3]; 8.4% in assay [4]; -2.35% in assay [5]; -10.3% in assay [6].
Turning to `Nc1n[nH]c(CCc2nc(N)n[nH]2)n1`, the growth inhibition was 22.8% in assay [1]; -12.2% in assay [2]; -18.1% in assay [3]; 7.65% in assay [4]; 11.6% in assay [5]; 4.9% in assay [6].
For the molecule `Cc1ccc([As]=[As]c2ccc(C)cc2N)c(N)c1` (stereo not given), the growth inhibition is -12.3% in assay [1]; -2.8% in assay [2]; -3.95% in assay [3]; -9.95% in assay [4]; 9.05% in assay [5]; -9.6% in assay [6].
Take `O=[N+]([O-])c1ccc(OCc2ccc(Cl)c(S(=O)(=O)F)c2)c(Cl)c1`: the growth inhibition was -18.1% in assay [1]; -8.3% in assay [2]; 29.8% in assay [3]; -24.4% in assay [4]; 20.7% in assay [5]; 24.1% in assay [6].
On to `CN1CCc2c([nH]c3ccccc23)C1`, for which the growth inhibition in assay [1] is 18.4%; in assay [2] it was -7.3%; in assay [3] it was 20.6%; in assay [4], 17.2%; in assay [5], 1.2%; in assay [6], -45.1%.
